# Data taken from PubChem BioAssay (Tox21).
# Records with an inconclusive call do not appear. Where a call stands in place of a potency, no number is given. Active and inactive are the calls of the source. The call rests on the fitted dose curve.
# Test: qHTS assay to identify small molecule agonists of the AP-1 signaling pathway - cell viability counter screen (AID 1159525); further: nearly all actives have a fitted effect of over 55% in size
# Details: ME-180 (cervical carcinoma) AP-1-bla cells viability, ATP luminescence, 5 h; series mostly up to 76.8 µM
# From the text: National Center for Advancing Translational Sciences [NCATS]
# NIH Chemical Genomics Center [NCGC]
# U.S. Environmental Protection Agency [EPA]
# National Institutes of Environmental Health Sciences [NIEHS]
# National Toxicology Program [NTP]
# U.S. Food and Drug Administration [FDA]
# Activator protein-1 (AP-1), a transcription factor, plays an important role in tumor genesis by regulating genes involved in cell proliferation, differentiation, apoptosis, and angiogenesis. AP-1 activity is induced by a complex network of signaling pathways that involves extracellular signals, such as growth factors. The AP-1 protein complex formed from c-Fos and c-Jun binding to the AP-1 response element results in transcriptional activation of genes containing such elements within their promoter.
# Low molecular weight molecules have been discovered and developed to modulate various components of these signaling pathways, for example, MAP kinase inhibitors. However, many points of pathway modulation remain untested due to the lack of chemical probes making this signaling locus of general interest.
# Using a beta-lactamase reporter-gene under control of the AP-1 response element, a cell-based assay [CellSensor(TM) AP-1-bla ME-180 developed by Invitrogen Corp.] was used to measure EGF-induced signaling. The Tox21 10K library compounds were measured for their ability to positively modulate the action of EC50 EGF on reporter gene activity. Compounds were screened in a 15-pt titration series in 1536-well format. The cytotoxicity of the Tox21 compound library against this cell line was tested in parallel by measuring the intra cellular ATP content in the same wells.
# Tox21 Assay Protocol Summary:
# 2500 cells/5uL in Opti-MEM medium containing 0.5% dialyzed FBS, 0.1 mM NEAA, 1 mM sodium pyruvate and 10 mM HEPES was dispensed into 1536-well black wall/clear bottom plates using a Multidrop dispenser and cells were cultured at 37 degrees Celsius overnight. Next day 23 nL of compounds dissolved in DMSO, positive controls or DMSO were delivered to each well using a pin tool. The plates were incubated at 37 degrees Celsius for 5 hours. 1 uL of LiveBLAzerTM B/G FRET substrate (Solution A+B+C+D) was added to each well using a Flying Reagent Dispenser. After incubated at room temperature for 2.5 hours the plates were measured on an EnVision plate reader at Excitation 405nm, Emission1=460nm and Emission 2=530nm. The %Activity was determined from the ratio of 460nm/530nm.
# After the plates were read for Beta-Lactamase assay on Envision; 3 ul Cell Titer Glo (Promega) was added to measure the cytotoxicity and the plates were then incubated at RT in dark for 30 min. The luminescence was read on ViewLux (Perkin Elmer, Shelton, CT) using 6 sec exposure. ViewLux data was expressed as relative luminescence units.
# For primary data analysis, raw plate reads for each titration point were first normalized relative to […] EGF control (100%) and DMSO only wells (basal, 0%).
# For primary data analysis for viability assay, raw plate reads for each titration point were first normalized Tetra n-octyl ammonium bromide control (-100%) and DMSO (control, 100%).
row,SMILES,Potency
1,CCCCCCCCCCCCCCCC(=O)O,inactive
2,C/C=C/c1ccc(OC)cc1,inactive
3,CCCC(CCC)C(=O)O,inactive
4,Nc1ccc(S(=O)(=O)c2ccc(N)cc2)cc1,inactive
5,NC(=O)c1ccccc1O,inactive
6,CC(=O)NS(=O)(=O)c1ccc(N)cc1,inactive
7,CC(O)CO (stereo not given),inactive
8,O=C(C1CCCCC1)N1CC(=O)N2CCc3ccccc3C2C1 (stereo not given),inactive
9,O=C(O)CCC(=O)O,inactive
10,Cc1ccc(O)cc1,inactive
11,C[C@]12C=CC(=O)C=C1CC[C@@H]1[C@@H]2[C@@H](O)C[C@@]2(C)[C@H]1CC[C@]2(O)C(=O)CO,inactive
12,NS(=O)(=O)c1cc(C(=O)O)c(NCc2ccco2)cc1Cl,inactive
13,O=C(O)C(=O)O,inactive
14,O=C(O)c1cccnc1,inactive
15,Nc1ccn([C@H]2CC[C@@H](CO)O2)c(=O)n1,inactive
16,NC(N)=NC(=O)c1nc(Cl)c(N)nc1N,inactive
17,CCCNC(=O)NS(=O)(=O)c1ccc(Cl)cc1,inactive
18,Cn1cc[nH]c1=S,inactive
19,CCC1(c2ccccc2)C(=O)NCNC1=O,inactive
20,O=C(O)CCCCC(=O)O,inactive

row,SMILES,Potency
1,CCCCC(CC)COC(=O)/C=C/c1ccc(OC)cc1 (stereo not given),inactive
2,O=C(O)CS,inactive
3,O=C(O)c1cccc([N+](=O)[O-])c1,inactive
4,OC(Cn1cncn1)(Cn1cncn1)c1ccc(F)cc1F,inactive
5,Nc1ccc(O)c(C(=O)O)c1,inactive
6,O=C(O)CCCCCCCC(=O)O,inactive
7,CC(=O)Nc1nnc(S(N)(=O)=O)s1,inactive
8,CNC[C@H](O)c1cccc(O)c1,inactive
9,O=C(O)/C=C\C(=O)O,inactive
10,CC(O)CN(CCN(CC(C)O)CC(C)O)CC(C)O (stereo not given),inactive
11,O=c1ccc2ccccc2o1,inactive
12,CCCCC1C(=O)N(c2ccccc2)N(c2ccccc2)C1=O,inactive
13,O=C1CN(/N=C/c2ccc([N+](=O)[O-])o2)C(=O)N1,inactive
14,CCOc1ccc(NC(=O)CC(C)O)cc1 (stereo not given),inactive
15,Cc1ccc(C)c(OCCCC(C)(C)C(=O)O)c1,inactive
16,NC(=O)NC1NC(=O)NC1=O (stereo not given),inactive
17,CC(C)[C@@H]1CC[C@@H](C)C[C@H]1O,inactive
18,Cc1cc(=O)[nH]c(=S)[nH]1,inactive
19,Cc1cn([C@H]2C[C@H](N=[N+]=[N-])[C@@H](CO)O2)c(=O)[nH]c1=O,inactive
20,NNC(=O)c1ccncc1,inactive
